LmPK inh – LmPK (Leishmania mexicana) enzyme inhibition; Q27686; purified LmPK, Kinase-Glo ATP luminescence, 1 h; Potency, µM (doses to about 57.5 µM), inactives show top-dose activity change, negative = inhibition, hits mostly inhibitors; 290,000 compounds, 0.37% hits; AID 1721; note: potency is the fitted concentration of half-maximal effect; % is set by controls: 0 for no effect and ±100 for the full control effect
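Kinase-Glo luminescence read after 1 h RT reaction of 0.1 nM LmPK with 0.5 mM PEP and 0.1 mM ADP. Activity scaled between uninhibited and enzyme-free controls.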
FBPA Giardia inh – blocks Giardia fructose-bisphosphate aldolase activity | Potency, µM (titrated, usually from 59.6 µM), for the others: at the top dose activity, negative = inhibition, usual class: inhibitors | purified Giardia FBPA | 290,000 compounds, 0.71% hits | A8B2U2; note: potency is the fitted concentration of half-maximal effect; % is set by controls: 0 for no effect and ±100 for the full control effect; nearly all actives have a fitted effect of over 55% in size
Target sequence (A8B2U2 whole entry, looked up): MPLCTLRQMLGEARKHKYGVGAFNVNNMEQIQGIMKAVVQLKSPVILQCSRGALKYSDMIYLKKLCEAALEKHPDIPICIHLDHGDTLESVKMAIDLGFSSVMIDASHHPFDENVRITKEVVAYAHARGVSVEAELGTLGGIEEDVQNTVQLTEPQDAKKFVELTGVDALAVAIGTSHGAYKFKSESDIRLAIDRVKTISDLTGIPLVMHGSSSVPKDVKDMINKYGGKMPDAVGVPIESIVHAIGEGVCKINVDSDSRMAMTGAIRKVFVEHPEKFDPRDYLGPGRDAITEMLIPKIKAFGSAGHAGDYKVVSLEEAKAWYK
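40 nM FBPA preincubated 10 min at RT with compound (up to 57.5 uM final), then substrate plus GAPDH/TPI/NAD/arsenate coupling and diaphorase/resazurin added. Fluorescence read after 20 min at RT, 525/598 nm.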
RE007 growth inh – less growth of the S. pombe RE007 Vpr strain. S. pombe RE007 Vpr strain, BacTiter-Glo ATP luminescence, 24 h. Potency, µM (titrated, usually from 92.2 µM), without a hit: at the top dose activity change, negative = less growth, usual class: inhibitors. 360,000 compounds, 0.21% hits. AID 651644; active = well fitted falling curve with a large enough effect; inconclusive = small, poorly fitted or top-dose-only effect; inactive = no such curve, though single readings can be large or run the other way; note: potency is the fitted concentration of half-maximal effect; % is set by controls: 0 for no effect and ±100 for the full control effect; nearly all actives have a fitted effect of over 50% in size
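Fission yeast RE007 carrying one integrated HIV-1 vpr copy, seeded at OD 0.01 in PMG+AL medium with 23 nL pinned compound. Grown 24 h at 30 degrees; viability read by BacTiter-Glo luminescence after 5 min.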
Shiga toxin inh – blocks Shiga toxin action in Vero cells; 290,000 compounds, 9.2% hits; inhibition, % at 38.7 µM; AID 2315; Vero cells, Shiga toxin protein synthesis inhibition reporter; in the data active = inhibition mostly above about 28%, no sharp cut-off; inactive = mostly below about 43%; note: 0% is about no effect
CHX counter – counter-screen hit for Shiga toxin inhibitors, cycloheximide | cell reporter, cycloheximide protein synthesis inhibition counterscreen | max response, % | 300,000 compounds, 12% hits; in the data active = max response mostly above about 13%, no sharp cut-off; inactive = mostly below about 14%; note: read at 38.3 µM for the half of the compounds with a filed dose; 0% is about no effect
Tb PYK inh – inhibitors of Trypanosoma brucei pyruvate kinase | AID 624173 | TbPYK enzyme, Kinase-Glo Plus ATP luminescence, 45 min | Q57TT1 | 410,000 compounds, 0.12% hits | Potency, µM (doses to about 76.8 µM), inactives show at the top dose activity, negative = inhibition, most hits filed as inhibitors; note: potency is the fitted concentration of half-maximal effect; % is set by controls: 0 for no effect and ±100 for the full control effect; nearly all actives have a fitted effect of over 50% in size
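Activity of T. brucei pyruvate kinase was followed by Kinase-Glo Plus luminescence after the enzyme reacted 45 min at room temperature with 130 uM ADP (final) and substrate. Test compounds were added before ADP at multiple concentrations.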
* = called active by the depositor; ? = inconclusive; · = no result given; + = active, no number; [ ] = dose if it differs, or a comment. The full list was thinned out, with hits kept by preference. Unless noted, calls come from the whole dose curve; as a rule, active = well fitted curve in the direction sought with a large enough effect; inconclusive = small, poorly fitted or top-dose-only effect, or another doubt; inactive = no such curve, though single readings can be large; an effect the other way counts as inactive or inconclusive.

SMILES	LmPK inh	FBPA Giardia inh	RE007 growth inh	Shiga toxin inh	CHX counter	Tb PYK inh
COc1ccc(C(=O)Nc2ccc([N+](=O)[O-])cn2)c(OC)c1	2.9%	-2.5%	5.9%	107.3*	35.6*	0.5%
CN(Cc1cnn(C)c1)Cc1nc(-c2ccc(Cl)cc2)no1	6.8%	-1.8%	-13.8%	40.6	15.9*	0.6%
CCOCC(=O)Nc1ccc2c(c1)OCCO2	-8.8%	-3.1%	-6.8%	67.8*	42.4*	-0.2%
C=CCn1c(O)c(/C(C)=N/N2CCCCC2)c(=O)[nH]c1=O	4.6%	-0.3%	44.1%	75.2*	38.3	1.0%
CCCCN(C)C(=O)Cn1cnc2sc(C)c(S(=O)(=O)N3CCC(C)CC3)c2c1=O	·	·	·	·	·	-9.0%
CN(c1cccc(NC(=O)CSc2ccc(Cl)cc2)c1)S(C)(=O)=O	-0.2%	0.5%	7.1%	2.8	-1.1	-2.8%
Cc1nc2ccccn2c1C(=O)N/N=C/c1ccc2c(c1)OCO2	-5.9%	-3.7%	1.8%	88.3*	59.2*	-3.0%
CCn1cnc2cc(NCc3ccncc3)ccc21	0.8%	-28.7%	1.9%	32.2	1.1	-5.8%
CC1CCCC(C)N1C(=O)COc1ccc(F)cc1 (centres undefined)	-4.5%	8.2%	-4.3%	11.8	25.7*	0.9%
CCc1ccc(Nc2nnc(SCC(=O)Nc3cccc(S(=O)(=O)NC4=NCCCCC4)c3)s2)cc1	1.9%	-1.0%	·	+	49.1*	-14.9%
O=C(Nc1ccc(Cl)c([N+](=O)[O-])c1)ONC1=NCCCCC1	-1.5%	-2.6%	-14.1%	-1.6	13.0	4.9%
CCCCCOC(=O)NCC(O)c1ccccc1 (centres undefined)	-0.1%	6.0%	-16.7%	85.9*	67.8*	-3.0%
CCCCCOc1ccc(/C(C)=N/NC2=NCCN2)cc1	4.0%	-13.8%	?	0.9	-2.6	8.4%
Cc1ccc(C(=O)Nc2ccc3nc(SCC(=O)N4CCCc5ccccc54)sc3c2)cc1	·	·	·	·	·	-0.9%
CCOc1ccccc1NC(=O)N1CCc2c(sc3c2CCCC3)C1c1ccccc1 (centres undefined)	·	·	·	·	·	-3.2%
Oc1c(C2=NCCNC(C(F)(F)F)=C2)ccc2ccccc12	-3.3%	?	10.3%	69.6*	38.4*	-6.6%
COc1ccc(-c2cc(-c3ccc(C)cc3)n[nH]2)c(O)c1	-2.8%	10.0%	·	94.4*	44.2*	-5.3%
Cc1cc(=O)n(CC(=O)NC(C)c2ccccc2)c2c1c(C)nn2C (centres undefined)	·	·	·	·	·	-1.3%
CC(C(=O)O/N=C(\N)c1ccccn1)c1ccc([N+](=O)[O-])cc1 (centres undefined)	1.3%	9.8%	-2.7%	70.2*	39.8*	-4.6%
O=C(NCCCNC(=O)c1cccs1)c1cccs1	-3.7%	-1.9%	-20.1%	15.0	-1.5	?
COc1ccc(S(=O)(=O)N2CCN(CC(=O)Nc3ccc(Cl)c(C(F)(F)F)c3)CC2)cc1	·	·	·	·	·	1.3%
Cc1cc(C)nc(NS(=O)(=O)c2ccc(N/C=C/C(=O)c3ccc(Cl)cc3)cc2)n1	2.9%	4.8%	64.5%	19.9	11.4*	5.9%
CCC(=O)Nc1cccc(-n2nnnc2SCC(=O)N2CCCCC2)c1	0.7%	4.2%	-13.4%	27.4	17.5*	0.1%
CC1CCN(S(=O)(=O)c2ccc3c(c2)N(CC(=O)N(C)Cc2ccccc2)C(=O)CO3)CC1	·	·	·	·	·	2.9%
COc1ccc(NC(=O)C2C3C=CC(O3)C2C(=O)O)cc1 (centres undefined)	-2.1%	-4.6%	-4.7%	1.1	1.2	0.9%
SMILES	LmPK inh	FBPA Giardia inh	RE007 growth inh	Shiga toxin inh	CHX counter	Tb PYK inh
COc1ccccc1NC(=O)c1ccc(CN2C(=O)C(C)=C(c3ccc(C)c(C)c3)S2(=O)=O)cc1	·	·	·	·	·	8.3%
Cc1sc2ncnc(Sc3ccccc3C(=O)O)c2c1C	-4.8%	11.6%	20.9%	1.2	-2.4	-16.1%
O=C(NCCCCc1ccccc1)c1cccc(Br)c1	-1.8%	4.0%	79.3%	67.8	15.2*	-0.7%
CCC(C)(O)c1[nH]c2ccc(C(=O)OC)cc2c1C (centres undefined)	-3.2%	-8.5%	-5.4%	33.6*	22.4*	0.9%
Cc1nc2c(-c3ccc(Cl)cc3)cnn2c(N)c1-c1ccc(F)cc1	2.0%	4.7%	-2.1%	137.6*	63.8*	-0.4%
O=C(O)c1ccc(N/N=C/c2ccc(-c3ccccc3)cc2)cc1	2.7%[11.5 µM]	12.9%	?	100.5	26.5*	-15.9%
CCC(=O)Nc1nnc(Cc2ccccc2)s1	-8.6%	6.9%	-1.5%	15.8	10.3	2.7%
O=C(COc1ccc(F)cc1)c1ccc2c(c1)CCCC2	·	·	-13.1%	·	·	1.8%
c1ccc(Nc2scc(-c3ccccc3)[n+]2Cc2ccco2)cc1	1.1%	-15.5%	-19.1%	158.0*	52.1*	-3.6%
O=C(O)c1cc(NC(=O)c2ccc(Br)cc2)cc(NC(=O)c2ccc(Br)cc2)c1	-9.3%	14.4%	2.3%	-5.9	-2.8	-1.4%
CC1CCN(C2CC(=O)N(c3ccc(Br)cc3Br)C2=O)CC1 (centres undefined)	3.6%	0.4%	39.8µM*	-1.3	-1.7	-1.5%
CCOc1ccccc1NC(=O)N1CCC2(CC1)Oc1ccccc1C(=O)N2Cc1ccccc1F	·	·	·	·	·	-2.1%
CCOC(=O)c1ccc2nc(NC(=O)c3ccco3)sc2c1	?	-0.4%	-0.4%	35.0*	27.0*	-9.9%
Cc1noc(N)c1C(=O)Nc1ccc(C(C)(C)C)cc1	?	-11.8%	-28.3%	135.8*	39.6*	-9.3%
CC1=C(C(=O)Nc2ccccc2Cl)C(c2cccc(O)c2)n2ncnc2N1 (centres undefined)	·	·	·	·	·	-6.3%
Cc1ccc(C(=O)NNC(=O)CCCCC(=O)NNC(=O)c2ccc(C)cc2)cc1	-1.3%	-8.8%	-9.6%	-5.8	-2.1	0.3%
Cc1ccc(OCc2nc(-c3ccc(C(=O)N4CCN(c5ccccc5F)CC4)cc3)oc2C)cc1	·	·	·	·	·	0.8%
COc1ccc(C(=O)Nc2ccc(NC(=O)c3cccc(OC)c3)cn2)cc1	0.9%	7.7%	-1.0%	27.9	8.4	-4.9%
N/C(=N\OC(=O)c1ccc(F)cc1)c1nonc1N	14.1µM*	1.6%	?	71.4*	48.0*	?
O=C(COc1ncnc2ccccc12)NCCc1ccccc1	-12.3%	2.7%	1.2%	-6.7	5.4	-3.9%
COc1ccc(NC(=O)c2ccc(NC(=O)c3nc4nc(C)cc(C)n4n3)cc2)cc1	·	·	2.5%	·	·	4.7%
O=C(/C=C/c1ccc(F)cc1)N1CCN(c2ccccn2)CC1	-0.3%	0.8%	4.6%	+	15.2	-4.1%
Clc1ccccc1CSc1snnc1-c1ccccc1	-0.4%	3.0%	-14.6%	63.6*	37.5*	-27.2%
CCOc1ccc(NC(=O)Cn2c(=O)n(CCc3ccccc3)c(=O)c3c4c(sc32)CN(C(C)=O)CC4)cc1	·	·	·	·	·	-9.1%
CCOc1ccc(C(=O)NC(=S)Nc2ccccn2)cc1[N+](=O)[O-]	-11.4%	?	3.0%	30.6	15.1*	-1.4%
O=C(NC(=S)NCC1CCCO1)c1ccc(Cl)cc1Cl (centres undefined)	-3.5%	1.1%	-7.1%	56.1*	16.0*	-2.0%
COc1ccc(C(=O)NCc2nnc(SCC(=O)Nc3ccc(F)cc3)n2-c2ccccc2)cc1	·	·	·	·	·	8.5%
